According to PubChem BioAssay AID588689 (Southern Research Specialized Biocontainment Screening …, 2011):
In all, about 340,000 compounds went through this assay and about 1,000 (0.29%) were called active. Cut-off read from the data, not from the text of the source: inconclusive = inhibition above about 29% without an active follow-up result; inactive = below that. Not all results are given here. Entries with a potency or affinity are not part of this list.

Molecular target: Genome polyprotein (Dengue virus type 2 (strain 16681-PDK53)) (UniProt P29991)
Assay: Dengue-2 NS5 methyltransferase inhibitors, primary screen, biochemical, confirmation dose response (AID 588689)
Conditions: Dengue-2 NS5 methyltransferase capping enzyme assay, at 25 µM, stronger effect = higher value
[1] = measured here: pilot screen replicate inhibition

Structure (SMILES) | inhibition | inhibition [1] [%]
O=C1NN(c2ccccc2)C(=O)/C1=C\c1ccc(-c2cc([N+](=O)[O-])ccc2O)o1 | -10.2% (inactive) | –
O=Cc1ccc(-c2cccc(C(=O)O)c2)o1 | 0.72% (inactive) | –
O=C1NN(c2ccccc2)C(=O)/C1=C/c1ccc(Sc2cccc3ccccc23)o1 | -6.2% (inactive) | –
O=C1NN(c2ccccc2)C(=O)/C1=C/c1ccc(Sc2ccc(Cl)cc2)o1 | 29.5% (inactive) | –
CCc1cc(=O)oc2c3c(cc(OCC(=O)NCCCC(=O)O)c12)OC(C)(C)CC3 | -5.29% (inactive) | –
Cc1cc(C)n2nc(SCC(=O)N3CCCCC3C)nc2n1 (stereo not given) | 3.69% (inactive) | –
CCC1(C2=CCCCC2)C(=O)NC(=O)N=C1N (stereo not given) | 1.17% (inactive) | –
C[C@H](NC(=O)c1nc[nH]c1C(=O)NCCCCCN)C(=O)OCc1ccccc1 | 1.59% (inactive) | –
O=C(COC(=O)c1ccc(-c2cnc3ccccc3n2)cc1)c1ccccc1 | 5.84% (inactive) | –
COc1ccc(-n2nc3cc(N)c(Br)cc3n2)cc1 | 2.38% (inactive) | –
Nc1cccc2nsnc12 | 12.4% (inactive) | –
CCOC(=O)C1C(C(=O)Nc2cccc(C(F)(F)F)c2)C1C(=O)NC(C)C (stereo not given) | -1.46% (inactive) | –
O=C(Nc1c[nH]c(=O)[nH]c1=O)c1cccc([N+](=O)[O-])c1 | -9.65% (inactive) | –
COC(=O)c1sc(-c2ccc(Cl)cc2)cc1NC(=O)c1ccccc1C(=O)O | 15.7% (inactive) | –
COC(=O)c1sc(-c2ccccc2)cc1NC(=O)c1ccccc1 | -1.45% (inactive) | –
COC(=O)c1sc(-c2ccc(Cl)cc2)cc1NC(=O)/C=C/C(=O)O | 16.1% (inactive) | –
COC(=O)c1sc(-c2ccc(C(C)(C)C)cc2)cc1NC(=O)CSCC(=O)O | 3.13% (inactive) | –
OCC(CO)(CO)n1cnnn1 | -8.59% (inactive) | –
Cc1ccnc(N/C=C(/NC(=O)c2ccccc2)C(=O)N/N=C\c2ccc(Cl)cc2)n1 | -3.09% (inactive) | –
O=C(COC(=O)c1ccc2c(c1)S(=O)(=O)N=C1CCCCCN12)NCc1cccs1 | -3.45% (inactive) | –
CCOC(=O)C1CCCN(S(=O)(=O)c2cc(OCC(N)=O)c(C)cc2Cl)C1 (stereo not given) | -5.68% (inactive) | –
CC(C)c1ccc(S(=O)(=O)c2nnn3c2nc(N2CCCCC2)c2ccccc23)cc1 | 1.47% (inactive) | –
CC(C)c1ccc(S(=O)(=O)c2nnn3c2nc(NCC2CCCO2)c2ccccc23)cc1 (stereo not given) | 0% (inactive) | –

Structure (SMILES) | inhibition | inhibition [1] [%]
O=C(/C=C/c1ccco1)Nc1ccc2c(c1)OCCO2 | -4.48% (inactive) | –
COC(=O)c1c(-c2ccc(C)cc2)csc1NC(=O)C1CC=CCC1C(=O)O (stereo not given) | 0% (inactive) | –
CCOC(=O)c1c(-c2ccc(F)cc2)csc1NC(=O)C1CC=CCC1C(=O)O (stereo not given) | 9.56% (inactive) | –
CCOC(=O)c1c(-c2ccc(C)cc2)csc1NC(=O)C1CC=CCC1C(=O)O (stereo not given) | 14.8% (inactive) | –
COC(=O)c1c(-c2ccccc2)csc1NC(=O)C1CC=CCC1C(=O)O (stereo not given) | -4.1% (inactive) | –
O=C(NC(=S)Nc1ccccc1Br)C1CC1 | 7.22% (inactive) | –
Cc1nc2cc(N3CCCCC3)c(NC(=O)c3cccnc3)cc2c(=O)n1Cc1ccccc1 | -0.81% (inactive) | –
Nn1c(SCC(=O)Nc2ccc(F)c(F)c2)nnc1C1CCCCC1 | -4.85% (inactive) | –
COC(=O)CSc1nnc(-c2ccc(S(=O)(=O)N3CCCC3)cc2)o1 | -3.25% (inactive) | –
Nc1nc2c(nc(SCc3ccccc3Br)n2[C@@H]2O[C@H](CO)[C@@H](O)[C@H]2O)c(=O)[nH]1 | -5.87% (inactive) | –
CCOc1ccc(NC(=S)N(CCc2c(C)[nH]c3ccc(C)cc23)Cc2ccncc2)cc1 | -0.7% (inactive) | –
O=C(CSc1nnc(-c2ccc(Cl)cc2)n1-c1ccccc1)N/N=C/c1ccccc1C(=O)O | -3.12% (inactive) | –
COc1ccc([C@H]2N[C@]3(CCCN(Cc4ccc(Cl)cc4)C3=O)[C@H]3C(=O)N(Cc4ccccc4)C(=O)[C@@H]23)cc1 | -3.98% (inactive) | –
CCOC(=O)c1c(NCc2ccc3c(c2)OCO3)c2ccccc2[nH]c1=O | -4.02% (inactive) | –
O=S(=O)(Nc1nc(-c2ccccc2)cs1)c1cc(Cl)ccc1Cl | 28.3% (inactive) | –
O=S(=O)(Nc1nccs1)c1cc(Cl)ccc1Cl | -13.7% (inactive) | –
S=C(Nc1ccc(Nc2ccccc2)cc1)Nc1ccccn1 | -0.82% (inactive) | –
COc1ccc(-c2cc(=O)c3ccccc3n2C)cc1 | -9.65% (inactive) | –
CCOc1ccc(N2C(=O)C(Cl)=C(Nc3ccccc3O)C2=O)cc1 | 31% (inactive) | –
COc1ccc(N2C(=O)C(Cl)=C(Nc3ccccc3OC)C2=O)cc1 | 1.45% (inactive) | –
Cc1cccc(/C=N/n2c(C)cc(C)c(C#N)c2=O)c1 | -3.26% (inactive) | –
O=C1NC(=S)N/C1=C/c1cccn1-c1ccc([N+](=O)[O-])cc1 | 0% (inactive) | –
O=C1C(=Cc2cccn2-c2ccccc2)C(=O)c2ccccc21 | 5.2% (inactive) | –

Structure (SMILES) | inhibition | inhibition [1] [%]
O=C(O)c1cccc(-n2cccc2C=C2C(=O)c3ccccc3C2=O)c1 | 12.5% (inactive) | –
O=Cc1cccn1-c1ccc(O)cc1 | -5.89% (inactive) | –
CCC(OC(=O)CNS(=O)(=O)c1ccccc1)C(=O)c1ccccc1 (stereo not given) | 5.35% (inactive) | –
COc1ccc2c(c1OC)C(=O)N1C(C(=O)O)Cc3c([nH]c4ccccc34)C21 (stereo not given) | -3.23% (inactive) | –
CCOc1cc(NC(=S)NCCCN2CCOCC2)c(OCC)cc1NC(=O)c1cccc(C)c1 | 3.64% (inactive) | –
O=S(=O)(CCSc1ccc(C(F)(F)F)cn1)c1ccccc1 | -9.27% (inactive) | –
O=C(NCc1ccco1)c1ccc(CS(=O)Cc2cccc(Cl)c2)o1 (stereo not given) | 2.71% (inactive) | –
NNc1nc(-c2ccccc2)c2cc(Cl)ccc2n1 | 4.62% (inactive) | –
COCCN(CC(=O)Nc1cccc(C)c1C)C(=O)C1(c2ccc(Cl)cc2)CCC1 | -0.37% (inactive) | –
Cc1ccc(C2C3=C(CCCC3=O)Nc3[nH]c(=S)[nH]c(=O)c32)cc1 (stereo not given) | -5.01% (inactive) | -6.68
O=C1CCCC2=C1C(c1ccc(Br)cc1)c1c([nH]c(=S)[nH]c1=O)N2 (stereo not given) | 15.2% (inactive) | –
O=c1cc(CCc2ccccc2)oc2cccc(O)c12 | -3.62% (inactive) | –
CC(C)(C)C(=O)CN1C(=O)NC2(CCc3ccccc32)C1=O (stereo not given) | -0.65% (inactive) | –
COc1cccc(-c2nc(CS(=O)(=O)CC(=O)N3CCc4ccccc4C3)c(C)o2)c1 | 6.54% (inactive) | –
CNc1ccccc1C(=O)OC | 2.17% (inactive) | –
CC1(C)CC(=O)C(C(C#Cc2ccccc2)C2=C(O)CC(C)(C)CC2=O)=C(O)C1 | -2.82% (inactive) | –
CC1(C)CC(=O)C(N=Nc2ccc(OC(F)F)cc2)=C(O)C1 | 10.8% (inactive) | –
COc1cccc(C(C2=C(O)CC(C)(C)CC2=O)C2C(=O)CC(C)(C)CC2=O)c1 (stereo not given) | -1.95% (inactive) | –
CC1(C)CC(=O)C(C(C2=C(O)CC(C)(C)CC2=O)c2cccc(O)c2)C(=O)C1 (stereo not given) | 0.68% (inactive) | -19.3
CC1(C)CC(=O)C(C(C2=C(O)CC(C)(C)CC2=O)c2ccco2)C(=O)C1 (stereo not given) | -52.5% (inactive) | –
CC1(C)CC(=O)C(Br)=C(O)C1 | -10.3% (inactive) | –
CC1(C)CC(=O)C(C(c2ccncc2)C2C(=O)CC(C)(C)CC2=O)C(=O)C1 | 5.41% (inactive) | –
CC1(C)CC(=O)C(C(c2ccco2)C2C(=O)CC(C)(C)CC2=O)C(=O)C1 | 37.4% (inactive) | 17.1

Structure (SMILES) | inhibition | inhibition [1] [%]
O=C(O)c1cnc(-c2ccccc2)nc1Sc1ccc(Cl)cc1Cl | 4.03% (inactive) | –
Cc1cccc(C2=NN(c3ccccc3)[C@@H](C(=O)N3CCOC3=O)[C@@H]2C)c1 | -1.32% (inactive) | 4.88
CCOC(=O)c1cc(=O)nc(N)s1 | -4.03% (inactive) | –
O=C(COc1ccc([N+](=O)[O-])cc1)NCC(c1cccs1)N1CCOCC1 (stereo not given) | 4.32% (inactive) | –
CC(C)(C)OC(=O)N1CCC(CC2CC(c3ccccc3)=NO2)(C(=O)O)CC1 (stereo not given) | -3.93% (inactive) | –
O=S(=O)(Nc1ccccc1N1CCCCC1)c1ccccc1 | 1.3% (inactive) | –
S=C(Nc1ccc(Br)cc1Cl)N1CCCC1 | -2.6% (inactive) | –
COc1ccc(C2=CC(=O)C[C@H](c3ccc(OC)c(OC)c3)C2)cn1 | -0.4% (inactive) | –
O=C(O)CN1CCN(Cc2cccc(Cl)c2)C1=O | -1.31% (inactive) | –
CCCC(C1=C(O)CC(C)(C)CC1=O)C1C(=O)CC(C)(C)CC1=O (stereo not given) | -11.2% (inactive) | –
CC1(C)CC(=O)C(CC2=C(O)CC(C)(C)CC2=O)C(=O)C1 | -33.8% (inactive) | –
CC(C)c1cc(C(=O)NCc2cccnc2)no1 | 1.6% (inactive) | –
O=C(NNc1ccccc1[N+](=O)[O-])Nc1ccccc1 | -1.39% (inactive) | –
CC1CCc2c(sc3ncnc(SCC(=O)Nc4ccc(C(=O)O)cc4)c23)C1 (stereo not given) | -4.98% (inactive) | –
COc1cc(NC(=O)CSc2ncnc3sc4c(c23)CCCC4)c(C(=O)O)cc1OC | -3.33% (inactive) | –
COCCNC(=O)C(=O)c1c(-c2ccccc2)[nH]c2ccccc12 | 1.52% (inactive) | –
O=C(Nc1ccc(S(=O)(=O)N2CCOCC2)cc1)c1ccc2c(c1)S(=O)(=O)c1ccccc1C2=O | -4.52% (inactive) | –
O=C(Nc1cc(S(=O)(=O)N2CCOCC2)ccc1N1CCCC1)c1ccc2c(c1)S(=O)(=O)c1ccccc1C2=O | -7.41% (inactive) | –
COCc1nc(-c2cc(Br)ccc2OC)no1 | -4.06% (inactive) | –
CCn1c(O)c(C=Nc2ccccc2)oc1=S | -8.34% (inactive) | –
Cc1nc2ccc(NC(=O)c3ccc(Cl)c([N+](=O)[O-])c3)cc2s1 | -4.44% (inactive) | –
Cc1nc2ccc(NC(=O)c3ccc([N+](=O)[O-])cc3[N+](=O)[O-])cc2s1 | -5.18% (inactive) | –
